Measurements from PubChem BioAssay.
The source made the active and inactive calls.

Assays:
[1] = small molecules captured by biotinylated probe aFSTL3 – biochemical, small-molecule microarray, fluorescence 635/667, stem cell growth factor project, primary screen (AID 1064); settings: higher = more signal;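 note: measures binding of the biotinylated anti-FSTL3 antibody to printed compounds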
[2] = binders from COS7 lysate, DM2A8 probe, primary screen, torsin A project, cell lysate, small-molecule microarray, fluorescence 635/667 (AID 1065); settings: higher = more signal, COS7 lysate expressing mutant human TOR1A
[3] = small molecules captured by biotinylated probe aFGF2 – biochemical, small-molecule microarray, fluorescence 635/667, stem cell growth factor project, primary screen (AID 1067); settings: higher = more signal;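 note: measures binding of biotinylated aFGF2 protein to printed compounds on slides; z-score merges feature fluorescence and signal-to-noise across triplicate slides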
[4] = small molecules captured by biotinylated probe aFGF10 – biochemical, small-molecule microarray, fluorescence 635/667, stem cell growth factor project, primary screen (AID 1071); settings: higher = more signal;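 note: score merges 667 nm spot intensity and signal to noise from triplicate slides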
[5] = target: Neurogenic locus notch homolog protein 2 (Homo sapiens) (UniProt Q04721); assay: small molecules binding Notch2 protein – biochemical, small-molecule microarray, 635 nm fluorescence, stem cell growth factors, primary screen (AID 1073); settings: higher = more signal
Neurogenic locus notch homolog protein 2 (Homo sapiens), sequence (Q04721 whole entry, looked up, canonical isoform): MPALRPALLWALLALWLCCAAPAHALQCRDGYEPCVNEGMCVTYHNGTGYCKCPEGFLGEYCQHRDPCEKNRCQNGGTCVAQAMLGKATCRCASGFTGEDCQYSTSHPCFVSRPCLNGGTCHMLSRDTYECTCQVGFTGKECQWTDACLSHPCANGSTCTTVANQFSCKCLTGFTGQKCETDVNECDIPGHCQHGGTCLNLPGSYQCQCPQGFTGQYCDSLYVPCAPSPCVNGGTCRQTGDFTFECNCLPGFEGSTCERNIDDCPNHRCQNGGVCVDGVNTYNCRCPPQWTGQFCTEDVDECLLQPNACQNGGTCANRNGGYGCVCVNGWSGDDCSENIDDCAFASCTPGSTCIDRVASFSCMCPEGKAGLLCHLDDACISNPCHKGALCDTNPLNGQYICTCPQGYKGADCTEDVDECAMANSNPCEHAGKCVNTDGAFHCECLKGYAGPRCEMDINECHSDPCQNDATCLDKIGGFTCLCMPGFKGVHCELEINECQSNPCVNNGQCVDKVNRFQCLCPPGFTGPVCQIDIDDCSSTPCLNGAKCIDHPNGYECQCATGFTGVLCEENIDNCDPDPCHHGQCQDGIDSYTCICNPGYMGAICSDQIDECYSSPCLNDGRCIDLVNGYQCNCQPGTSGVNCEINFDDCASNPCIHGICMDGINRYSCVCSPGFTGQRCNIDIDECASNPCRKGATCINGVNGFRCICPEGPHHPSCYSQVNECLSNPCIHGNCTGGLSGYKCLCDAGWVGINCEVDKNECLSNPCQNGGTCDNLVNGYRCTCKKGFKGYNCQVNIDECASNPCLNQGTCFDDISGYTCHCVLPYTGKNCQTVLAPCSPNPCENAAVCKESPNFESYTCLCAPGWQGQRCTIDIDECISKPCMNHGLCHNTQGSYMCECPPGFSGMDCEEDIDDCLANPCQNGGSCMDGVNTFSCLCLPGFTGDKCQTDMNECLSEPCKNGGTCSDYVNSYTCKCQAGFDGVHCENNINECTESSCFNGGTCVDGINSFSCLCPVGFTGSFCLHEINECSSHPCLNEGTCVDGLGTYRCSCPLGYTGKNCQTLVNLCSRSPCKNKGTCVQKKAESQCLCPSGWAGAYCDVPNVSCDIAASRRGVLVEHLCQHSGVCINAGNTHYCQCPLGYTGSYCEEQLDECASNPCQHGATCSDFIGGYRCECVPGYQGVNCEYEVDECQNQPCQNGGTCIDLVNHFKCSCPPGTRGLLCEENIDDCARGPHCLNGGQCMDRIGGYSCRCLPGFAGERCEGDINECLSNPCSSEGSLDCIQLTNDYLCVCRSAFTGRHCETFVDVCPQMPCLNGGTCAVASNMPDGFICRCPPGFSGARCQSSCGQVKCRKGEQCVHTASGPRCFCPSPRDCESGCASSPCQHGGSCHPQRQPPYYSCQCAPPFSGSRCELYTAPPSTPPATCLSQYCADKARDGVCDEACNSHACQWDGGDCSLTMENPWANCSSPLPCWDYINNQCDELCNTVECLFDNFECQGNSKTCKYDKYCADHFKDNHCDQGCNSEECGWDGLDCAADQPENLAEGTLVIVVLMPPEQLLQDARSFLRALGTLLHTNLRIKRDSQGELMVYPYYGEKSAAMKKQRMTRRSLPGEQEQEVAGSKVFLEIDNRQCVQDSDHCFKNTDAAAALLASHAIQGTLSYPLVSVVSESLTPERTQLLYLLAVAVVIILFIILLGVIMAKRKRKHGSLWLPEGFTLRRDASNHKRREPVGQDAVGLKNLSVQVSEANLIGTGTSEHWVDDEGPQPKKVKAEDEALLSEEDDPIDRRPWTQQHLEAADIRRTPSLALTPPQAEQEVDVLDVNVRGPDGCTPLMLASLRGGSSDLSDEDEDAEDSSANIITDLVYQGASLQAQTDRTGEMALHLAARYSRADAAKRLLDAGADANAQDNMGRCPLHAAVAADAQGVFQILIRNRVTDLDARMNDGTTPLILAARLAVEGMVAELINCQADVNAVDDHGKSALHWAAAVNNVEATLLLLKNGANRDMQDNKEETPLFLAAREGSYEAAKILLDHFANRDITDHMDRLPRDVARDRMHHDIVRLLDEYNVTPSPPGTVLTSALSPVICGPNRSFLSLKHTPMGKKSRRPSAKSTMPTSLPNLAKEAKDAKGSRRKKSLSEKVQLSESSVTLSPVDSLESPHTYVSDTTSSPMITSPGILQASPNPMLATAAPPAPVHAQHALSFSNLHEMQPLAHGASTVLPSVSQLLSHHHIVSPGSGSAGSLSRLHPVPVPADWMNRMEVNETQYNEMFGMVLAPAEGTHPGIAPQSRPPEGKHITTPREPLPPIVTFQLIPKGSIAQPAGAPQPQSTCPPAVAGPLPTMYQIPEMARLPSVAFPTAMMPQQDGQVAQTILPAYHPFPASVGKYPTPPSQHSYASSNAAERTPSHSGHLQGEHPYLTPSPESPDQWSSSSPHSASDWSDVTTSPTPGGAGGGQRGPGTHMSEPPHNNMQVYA

[6] = target: Pro-neuregulin-1, membrane-bound isoform (Homo sapiens) (UniProt Q02297); assay: small molecules binding neuregulin-1 protein – biochemical, small-molecule microarray, fluorescence 635/667, psychiatric disease protein project, primary screen (AID 1075); settings: NRG1 binding, 635 nm fluorescence, higher = more signal;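 note: score combines 667 nm spot fluorescence with signal to noise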
Pro-neuregulin-1, membrane-bound isoform (Homo sapiens), sequence (Q02297 whole entry, looked up, the tested form may be a part, canonical isoform): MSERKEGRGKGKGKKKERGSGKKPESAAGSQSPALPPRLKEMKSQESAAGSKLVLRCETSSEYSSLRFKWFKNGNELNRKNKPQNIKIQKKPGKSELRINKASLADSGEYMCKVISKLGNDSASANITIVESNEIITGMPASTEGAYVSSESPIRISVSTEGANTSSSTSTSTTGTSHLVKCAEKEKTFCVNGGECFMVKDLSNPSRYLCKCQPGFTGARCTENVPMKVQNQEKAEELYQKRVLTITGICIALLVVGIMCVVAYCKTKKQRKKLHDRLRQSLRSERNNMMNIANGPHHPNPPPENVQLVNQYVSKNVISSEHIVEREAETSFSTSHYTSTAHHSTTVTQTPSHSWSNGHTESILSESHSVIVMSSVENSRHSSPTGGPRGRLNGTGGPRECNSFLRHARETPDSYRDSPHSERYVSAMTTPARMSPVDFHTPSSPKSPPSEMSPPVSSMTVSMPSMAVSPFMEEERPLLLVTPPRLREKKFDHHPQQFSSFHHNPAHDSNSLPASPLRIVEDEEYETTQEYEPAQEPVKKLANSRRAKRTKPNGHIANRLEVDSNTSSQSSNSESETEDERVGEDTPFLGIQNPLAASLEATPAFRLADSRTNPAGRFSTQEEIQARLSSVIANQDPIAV

[7] = tested on: Neuregulin-1 EGF-like domain; assay: small molecules binding NRG1 EGF domain – biochemical, small-molecule microarray, 635 nm fluorescence, primary screen (AID 1081); settings: higher = more signal;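 note: binding of the protein to compounds printed on small-molecule microarray slides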
[8] = FRG1 expression reporter modulators in myotubes – cell-based, C2C12 myotubes, firefly/Renilla luciferase, luminescence, FRG1 inhibition for FSHD, primary screen (AID 1084); settings: FRG1 promoter luciferase, higher = more signal, called active from +8 up or from −8 down
[9] = small molecules captured by biotinylated probe aFST – biochemical, small-molecule microarray, fluorescence 635/667, stem cell growth factor project, primary screen (AID 1086); settings: higher = more signal;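 note: score merges 667 nm fluorescence with signal-to-noise of each printed compound spot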
[10] = binders of probe aHhip on microarray, primary screen, stem cell growth factor project, biochemical, small-molecule microarray, fluorescence 635/667 (AID 1087); settings: higher = more signal;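 note: score merges spot fluorescence at 667nm with spot signal to noise ratio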

| Compound | composite z-score [1] | composite z-score [2] | composite z-score [3] | composite z-score [4] | composite z-score [5] | composite z-score [6] | composite z-score [7] | z-score [8] | composite z-score [9] | composite z-score [10] |
| --- | --- | --- | --- | --- | --- | --- | --- | --- | --- | --- |
| CC(C)(C)OC(=O)CC[C@@]1(C(=O)NCC(O)CO)N=C(c2ccc(OCCCO)cc2)O[C@@H]1c1ccccc1 (stereo not given in full) | 0.222 | 1.68 | -0.11 | 0.0407 | 0.739 | 1.8 | 1.35 | 1.74 (inactive) | 0.74 | 0.12 |
| C=C(C(=O)CC[C@@H](OC(=O)c1cccnc1)c1ccc(CO)o1)C(C)C | -0.35 | 0.328 | -0.019 | 0.715 | 0.29 | 1.08 | 0.592 | 0.305 (inactive) | 0.337 | 0.0373 |
| [N-]=[N+]=NCc1ccccc1C[C@]1(C(=O)NCCN2CCOCC2)N=C(c2ccc(OCCCO)cc2)O[C@H]1c1ccccc1CN=[N+]=[N-] | -0.199 | -0.671 | 0.0011 | 1.12 | 1.03 | 1.11 | 1.2 | -0.0883 (inactive) | 1.26 | 0.0139 |
| CC(C)(C)OC(=O)CC[C@@]1(C(N)=O)N=C(c2ccc(OCCCO)cc2)O[C@@H]1c1ccccc1N=[N+]=[N-] | 0.0551 | 1.86 | 0.0354 | 1.23 | 1.46 | 0.798 | 1.36 | 3.06 (inactive) | 0.18 | -0.0645 |
| Cc1ccc(N2C(=O)c3ccccc3[C@](C)(C(=O)NCCN3CCOCC3)[C@@H]2c2ccc(CO)cc2)nc1 | 1.54 | -0.653 | -0.0249 | -0.112 | -1.41 | -0.819 | 0.0367 | 0.517 (inactive) | -0.748 | -0.287 |
| COCCOC(=O)N1C(=O)[C@@]2(c3cc(C#CC4=CCCCC4)ccc31)[C@H](C(=O)N1CCN(c3ncccn3)CC1)[C@H]1C(=O)O[C@H](c3ccccc3)[C@H](c3ccccc3)N1[C@@H]2c1ccc(OCCO)cc1 | 0.121 | 0.181 | 0.0533 | 0.723 | 1.42 | -0.289 | 1.17 | 0.384 (inactive) | 0.824 | 0.109 |
| Cc1ccc(N2C(=O)c3ccccc3[C@@H](C(=O)NC(C)C)[C@@H]2c2ccc(CO)cc2)nc1 | 0.675 | -0.374 | -0.0598 | 0.079 | -0.333 | -0.318 | 1.27 | 0.822 (inactive) | -1.08 | -0.0994 |
| COc1ccccc1CN1C(=O)c2ccccc2[C@](Cc2ccccc2I)(C(=O)NC2CC2)[C@@H]1c1ccc(CO)cc1 | -0.532 | 0.46 | 0.0673 | 0.531 | 1.32 | 0.949 | 1.42 | -2.86 (inactive) | 0.653 | 0.136 |
| CN1C(=O)C2C=CC(C(O)C(c3ccccc3)c3ccccc3)N(Nc3ccccc3)C2C1=O (stereo not given) | -0.0907 | 0.403 | 0.0814 | 0.868 | 1.48 | 1.94 | 1.21 | -0.704 (inactive) | 1.37 | -0.131 |
| COc1ccc([Si](C)(C)[C@@H]2[C@@H](CC(=O)N3Cc4ccccc4C[C@H]3CO)O[C@]3(C(=O)N(Cc4cccc(N5C(=O)COc6ccccc65)c4)c4ccccc43)[C@H]2C)cc1 | -0.562 | 0.608 | -0.1 | 0.41 | 0.244 | 1.57 | 0.725 | -2.29 (inactive) | 0.0559 | -0.451 |
| CN(C)CCCC[C@@H]1NC(=O)[C@@H]2C[C@H](C(=O)NCCCCCCN)[C@H](c3ccc(O)cc3)N2C1=O | 1.95 | 0.58 | 0.15 | 0.727 | 0.921 | 1.39 | 1.44 | -0.0024 (inactive) | 2.16 | 0.861 |
| CN(C)CCCN1C(=O)[C@@]2(c3ccc([N+](=O)[O-])cc3)CC(=O)N(C3CCCCC3)[C@@H]2c2ccc(CO)cc21 | -0.363 | -0.0124 | -0.107 | 0.251 | 0.166 | -0.483 | -1.19 | 1.19 (inactive) | 0.161 | -0.353 |
| C=C(/C(=C/C[C@@H](OC(=O)c1ccncc1)c1ccc(CO)o1)c1cc(C(=O)OC)ccc1OC)C(C)C | -0.441 | 1.46 | -0.0226 | 0.901 | 0.974 | 1.15 | 0.954 | -1.13 (inactive) | 0.377 | 0.0373 |
| COc1ccc([Si](C)(C)[C@H]2[C@H](CCO)O[C@@]3(C(=O)N(Cc4cccc(N5C(=O)c6cccc7cccc5c67)c4)c4ccccc43)[C@@H]2C)cc1 | 0.0761 | -0.364 | 0.0253 | 0.404 | -0.136 | 0.795 | 1 | -1.43 (inactive) | -0.26 | -0.212 |
| COCCn1c(C(=O)N2CCCC2)cc2c1C[C@H]1CN(C(=O)c3ccccc3)[C@@](Cc3ccc(OC)cc3)(C(=O)OC)[C@@H]21 | 1.42 | 1.86 | 0.264 | 0.43 | 1.64 | 2.12 | 0.905 | -1.1 (inactive) | 0.602 | -0.0994 |
| O=C(CS)NCCCCCNC(=O)[C@H]1C[C@H]2C(=O)N[C@@H](Cc3ccccc3)C(=O)N2[C@H]1c1cccc(OCCO)c1 | 0.0238 | 1.31 | -0.0195 | 1.16 | 0.617 | 0.244 | 1.33 | -0.676 (inactive) | 0.551 | -0.156 |
| Cc1ccc(S[C@]2(C(=O)NCC(F)(F)F)CC(=O)N(C3Cc4ccccc4C3)[C@@H]2c2ccc(CO)cc2I)cc1 | 1.27 | 0.0708 | -0.11 | -0.433 | -0.929 | 0.569 | 0.455 | -0.92 (inactive) | -0.265 | 0.0024 |

| Compound | composite z-score [1] | composite z-score [2] | composite z-score [3] | composite z-score [4] | composite z-score [5] | composite z-score [6] | composite z-score [7] | z-score [8] | composite z-score [9] | composite z-score [10] |
| --- | --- | --- | --- | --- | --- | --- | --- | --- | --- | --- |
| C=C(COC)/C(=C/C[C@H](OC(C)=O)c1ccccc1OCCO)c1cnc2ccccc2c1 | -0.419 | -0.288 | -0.0366 | 1.08 | 1.33 | 1.19 | 1.13 | -0.267 (inactive) | 0.101 | 0.142 |
| O=C1O[C@H](c2ccccc2)[C@H](c2ccccc2)N2[C@H]1[C@@H](C(=O)Nc1nc3ccccc3s1)[C@]1(C(=O)Nc3ccc(C#CC4=CCCCC4)cc31)[C@H]2c1ccc(OCCO)cc1 | -0.576 | 0.188 | -0.0148 | 0.556 | 0.6 | 0.734 | 1.11 | 3.08 (inactive) | 1.21 | 0.0834 |
| CN(C)CCCCCCNC(=O)[C@@H]1C[C@@H]2C(=O)NCC(=O)N2[C@@H]1c1cccc(OCCO)c1 | -0.131 | 1.37 | 0.153 | 0.816 | 1.14 | 0.346 | 1.26 | 2.12 (inactive) | 0.555 | 0.164 |
| C=CC[C@]1(C(=O)O)N=C(c2ccc(OCCCO)cc2)O[C@H]1c1ccccc1CN=[N+]=[N-] | 0.736 | -0.43 | -0.144 | -0.638 | -0.129 | 0.743 | 0.467 | 2.22 (inactive) | 0.182 | -0.275 |
| COc1ccc(C#Cc2ccc3c(c2)[C@]2(C(=O)N3)[C@H](C(=O)N3CCN(c4ncccn4)CC3)[C@H]3C(=O)O[C@H](c4ccccc4)[C@H](c4ccccc4)N3[C@@H]2c2ccc(O)cc2)cc1 | -0.092 | 0.308 | -0.232 | 0.207 | 0.871 | 1.19 | 1.17 | 0.437 (inactive) | 0.234 | -0.353 |
| Cc1ccc([C@H]2C(C(=O)O)=C[C@@H](C(C)C)N2S(=O)(=O)c2ccc(C)cc2)cc1 | -0.0974 | -0.304 | -0.0667 | 0.163 | 1.14 | 1.19 | 1.31 | -1.57 (inactive) | 0.384 | -0.287 |
| COc1cc(NN2C(C(O)c3ccccc3)C=CC3C(=O)N(c4ccccc4)C(=O)C32)cc(OC)c1OC (stereo not given) | -0.0824 | 0.215 | 0.135 | 1.13 | 1.56 | 1.87 | 1.38 | 0.556 (inactive) | 1.08 | -0.194 |
| C=C(CCCC)C(=O)CC[C@H](OC(=O)c1ccccc1-c1ccccc1C(=O)O)c1ccc(CO)o1 | -0.619 | 0.779 | -0.0206 | 1.16 | 0.455 | 0.606 | 1.25 | -0.225 (inactive) | 0.367 | -0.0994 |
| C=C(C)[C@@H]1CC=C(C(O)C2C=CC3C(=O)N(Cc4ccccc4)C(=O)C3N2n2cnnc2)CC1 (stereo not given in full) | 0.29 | 0.271 | -0.0877 | -0.215 | -0.274 | 0.485 | 0.703 | 0.225 (inactive) | 0.325 | 0.208 |
| COCCOC(=O)N1C(=O)[C@@]2(c3cc(C#CCCO)ccc31)[C@H](c1ccc(O)cc1)N1[C@H](c3ccccc3)[C@H](c3ccccc3)OC(=O)[C@H]1[C@@H]2C(=O)N1CCCCCCC1 | 2.58 | 1.07 | 0.2 | 1.04 | 1.33 | 0.853 | 1.14 | -0.73 (inactive) | 2 | 0.7 |
| CC1(C)C(=O)C(c2ccccc2)=C2CN3C(=O)N(CCc4ccccc4)C(=O)C3(Cc3ccccc3)C=C21 (stereo not given) | 0.0442 | -0.219 | -0.0465 | 0.235 | 1.63 | 0.328 | 0.949 | 0.586 (inactive) | 1.15 | -0.11 |
| CC(C)C(=C=CC[C@H](O)c1ccccc1OCCO)CCO | 0.0409 | -0.0204 | -0.152 | 0.161 | -0.679 | 0.319 | 0.614 | 0.129 (inactive) | -0.0031 | -0.0994 |
| C=CCN1Cc2ccccc2C[C@]2(N=C(c3ccc(OCCCO)cc3)O[C@@H]2c2ccccc2)C1=O | 0.211 | 0.363 | -0.0883 | -0.147 | 0.977 | 0.414 | 1.35 | -3.57 (inactive) | 0.607 | 0.0722 |
| CC1CC/C=C\[C@H]2OC34C=CCN(CCN5CCOCC5)C(=O)[C@H]3N(CCCCCO)C(=O)[C@@H]4C2C(=O)O1 (stereo not given in full) | -0.0823 | -0.368 | -0.21 | -1.05 | -0.777 | -0.85 | -0.358 | 0.209 (inactive) | -0.633 | -0.216 |
| Cn1c2c(c3ccccc31)C(=O)C1NC2C=CC1(C)C(=O)OCc1ccccc1 (stereo not given) | 1.03 | 0.979 | -0.176 | -1.31 | -1.15 | 1.06 | 0.467 | -1.52 (inactive) | -0.478 | -0.0645 |
| CCCCCCCCCCC(O)C1C=CC2C(=O)N(c3ccccc3)C(=O)C2N1Nc1ccc([N+](=O)[O-])cc1 (stereo not given) | -0.325 | 0.112 | -0.0107 | 0.461 | 1.44 | 1.11 | 1.05 | 1.39 (inactive) | 0.574 | -0.199 |
